Compounds without any hit were thinned out: in the full panel of roughly 83,000, 20% have a hit.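 Growth was measured after 48 h exposure to one concentration of compound in 96-well plates. Values under 10 count as active.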 Unmarked numbers belong to inactive results. Activity calls are given as the source filed them.
Columns and labels:
Assay in all cases: NCI-60 one-dose screen, 48 h (100 = growth as untreated, 0 = no growth, -100 = all killed)
Conditions in all cases: 10 µM unless noted
DU-145 prostate = system: DU-145 prostate
K-562 leukemia = system: K-562 leukemia
MALME-3M melanoma = system: MALME-3M melanoma
MDA-MB-231 breast = system: MDA-MB-231 breast
RXF 393 renal = system: RXF 393 renal
SF-268 CNS = system: SF-268 CNS
SF-295 CNS = system: SF-295 CNS
UACC-257 melanoma = system: UACC-257 melanoma
M14 melanoma = system: M14 melanoma
HCT-15 colon = system: HCT-15 colon
HT29 colon = system: HT29 colon
SNB-75 CNS = system: SNB-75 CNS
SNB-19 CNS = system: SNB-19 CNS
U251 CNS = system: U251 CNS
PC-3 prostate = system: PC-3 prostate
SK-MEL-5 melanoma = system: SK-MEL-5 melanoma
UACC-62 melanoma = system: UACC-62 melanoma
LOX IMVI melanoma = system: LOX IMVI melanoma
SF-539 CNS = system: SF-539 CNS
SK-MEL-28 melanoma = system: SK-MEL-28 melanoma

SMILES | growth (DU-145 prostate) | growth (K-562 leukemia) | growth (MALME-3M melanoma) | growth (MDA-MB-231 breast) [%] | growth (RXF 393 renal) | growth (SF-268 CNS) [%] | growth (SF-295 CNS) | growth (UACC-257 melanoma) | growth (M14 melanoma) | growth (HCT-15 colon) | growth (HT29 colon) | growth (SNB-75 CNS) [%] | growth (SNB-19 CNS) [%] | growth (U251 CNS) | growth (PC-3 prostate) | growth (SK-MEL-5 melanoma) | growth (UACC-62 melanoma) | growth (LOX IMVI melanoma) | growth (SF-539 CNS) | growth (SK-MEL-28 melanoma)
CC/C=C\C[C@H](O)C/C=C1/C(=O)C=C[C@@H]1C/C=C\CCCC(=O)NC(C)C | 27.2% | 3.29% (active) | -4.08% (active) | 19.9 | -64.8% (active) | 35.4 | 6.21% (active) | -4.26% (active) | 7.13% (active) | -33.9% (active) | -29.6% (active) | 68 | 31.8 | 2.26% (active) | 16.4% | -69.8% (active) | -61% (active) | -46.9% (active) |  | 
Cc1ccc(N)cc1F | 109% | 99.1% | 93.5% | 82 | 104% | 98.6 | 110% |  | 88.2% | 91.7% | 110% | 101 |  | 95.8% | 108% | 104% | 96% | 87.8% | 100% | 117%
Cc1cc2cc3cc(C)c(N(C)C)cc3[n+](C)c2cc1N(C)C | 24.2% | 44.7% | 19.9% | 57.1 | 25% | 11.7 | 16.6% |  | 41.2% | 65.6% | 16.6% | 35.4 |  | 12.3% | 4.2% (active) | 42.1% | 56% | 25.9% | 9.99% (active) | 39.6%
Cc1ccc(SCN2CCN(c3cccc(Cl)c3)CC2)cc1 | 116% | 118% | 87.3% | 84.3 | 108% | 100 | 97.3% |  | 96.9% | 93.1% | 110% | 85.4 |  | 89.1% | 101% | 93.7% | 89% | 81.6% | 96.2% | 120%
Cc1cc2cc3cc(C)c(N(C)C)cc3nc2cc1N(C)C | 25.4% | 41.5% | 28.4% | 63.2 | 24% | 13.9 | 19.4% |  | 37.4% | 71.6% | 15.9% | 26.6 |  | 15.4% |  | 28.5% | 58.5% | 24% | 8.78% (active) | 40.6%
COc1ccc(S(=O)(=O)NCCNc2nccc(-c3c(-c4cccc([N+](=O)[O-])c4)nc4sccn34)n2)cc1 | 80% | 76.1% | 111% | 82.9 | 78% | 66.4 | 90.6% | 106% | 102% | 77.5% | 74.8% |  | 91.6 | 91.1% |  | 63.6% | 84% | 88.6% | 99.3% | 107%
O=c1cc(-c2ccccc2)[nH]c2ccccc12 | 17.6% | 32.6% | 50% | 95.6 | 36.1% | 50.5 | 16.4% |  | 15.9% | 17.5% | 15.3% | 30 |  | 27.2% | 27.1% | 29.4% | 64.5% | 57.7% | 4.43% (active) | 62.4%
Nc1cccc(NC(=O)C(=O)Nc2cccc(N)c2)c1 | 107% | 95.3% | 141% | 104 | 87.5% | 101 | 98.1% |  | 87.4% | 94.5% | 115% | 94 |  | 95.8% | 99.8% | 117% | 90.6% | 90% | 111% | 103%
COc1ccc(C2c3ccc4ccccc4c3Oc3ncnc(N)c32)cc1 (configuration not stated) | 102% | 41.2% | 93.1% | 64.8 | 85.5% | 86.2 | 87% | 98.5% | 83% | 88.5% | 104% |  |  | 92.8% | 71.9% | 85.5% | 66.9% | 76.5% | 88.2% | 91.9%
COc1ccc(-n2cc(-c3ccccc3)c3c(SCC(=O)N/N=C/c4ccc([N+](=O)[O-])cc4)ncnc32)cc1 | 114% | 110% | 110% | 102 | 113% | 98.5 | 105% | 107% | 108% | 108% | 114% |  |  | 104% | 96.4% | 100% | 97.5% | 94.2% | 97.9% | 110%
O=C(CN1CCN(c2cc3c(cc2F)c(=O)c(C(=O)N/N=C/c2ccccc2)cn3C2CC2)CC1)N/N=C\c1ccccc1 | 90.4% | 56.6% | 120% | 70.3 | 72.7% | 72.5 | 74.8% | 99% | 74.1% | 53.9% | 73.4% |  | 74 | 83.7% |  | 83% | 71.4% | 72.6% | 76.2% | 88.9%
CCN(CC)CCCC(C)Nc1ccnc2c(OC)cccc12 (configuration not stated) | 120% | 121% | 142% | 107 | 135% | 124 | 109% | 113% | 108% | 120% | 107% |  | 113 | 102% |  | 111% | 114% | 107% | 116% | 119%
CNCc1cccc2c1OCCOCCOCCN(C)S(=O)(=O)c1ccc(cc1)-c1cnc(N)c(n1)C(=O)N2 | 47.4% | 1.1% (active) | 9.53% (active) | 69.1 | -54.8% (active) | 69.4 | 87.6% | 63.4% | 37.3% | 11.4% | 13.2% | 33.2 | 93.3 | 12.8% | 54.1% | 82.5% | 29.4% | -16% (active) |  | 
ClC1=C2NC=NC2n2c(nnc2-c2ccc(Cl)cc2)N1 (configuration not stated) | 112% | 91.1% | 129% | 95.6 | 101% | 111 | 97.8% | 101% | 102% | 96.4% | 91.5% | 107 | 92.7 | 89.6% | 89.9% | 96.9% | 92.1% | 108% |  | 
O=[N+]([O-])c1cccc(-c2nc3sccn3c2-c2ccnc(NCCCNS(=O)(=O)c3cccc(F)c3)n2)c1 | 9.77% (active) | 4.26% (active) | -10.6% (active) | 47.6 | 52% | 11.8 | 5.83% (active) | -15.2% (active) | -1.16% (active) | 2.21% (active) | 21.3% |  |  | 39.8% | -14% (active) | -71.2% (active) | -37.8% (active) | -17.6% (active) | 34.8% | -4.71% (active)
O=C(O)c1cccc2c1-c1ccccc1C2=O | 114% | 119% | 85.8% | 96 | 90.4% | 105 | 96.6% |  | 94.5% | 95.7% | 103% | 86.8 |  | 95.7% | 94% | 102% | 90.1% | 97.5% | 97.9% | 109%

Source: PubChem BioAssay (NCI)
